Inconclusive results are not listed. Active and inactive are the calls of the source. Unless noted, the call rests on the fitted dose curve.
Legend:
[1] = Nuclear factor erythroid 2-related factor 2/antioxidant responsive element (Nrf2/ARE) small molecule agonists: qHTS cell viability counter screen in human keratinocytes (AID 1919968; active means well fitted curve in the direction sought with a large enough effect in the repeat runs; an effect the other way counts as inactive or inconclusive; further: nearly all actives have a fitted effect of over 55% in size; further: potency means the concentration at half of the fitted maximal effect)
Outline: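 Fluorescence read-out from CellTiter-Fluor after 1 h at 37 C. Wells held HaCaT-derived ARE-luciferase reporter cells (1,500/well) treated 23 h with DMSO-dissolved compounds. Run in the same wells as the luciferase agonist read.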

[2] = Nuclear factor erythroid 2-related factor 2/antioxidant responsive element (Nrf2/ARE) small molecule agonists: luciferase reporter gene qHTS assay in human keratinocytes (AID 1919969); further: nearly all actives have a fitted effect of over 35% in size; further: potency means the concentration at half of the fitted maximal effect
[3] = biological target: Gonadotropin-releasing hormone receptor (Homo sapiens) (UniProt P30968); assay: Human gonadotropin-releasing hormone receptor (GnRHR) small molecule agonists, calcium flux assay in GnRHR-HEK293 cells (AID 1920063); further: nearly all actives have a fitted effect of over 35% in size; further: potency means the concentration at half of the fitted maximal effect
Sequence of Gonadotropin-releasing hormone receptor (Homo sapiens) (P30968 whole entry, looked up): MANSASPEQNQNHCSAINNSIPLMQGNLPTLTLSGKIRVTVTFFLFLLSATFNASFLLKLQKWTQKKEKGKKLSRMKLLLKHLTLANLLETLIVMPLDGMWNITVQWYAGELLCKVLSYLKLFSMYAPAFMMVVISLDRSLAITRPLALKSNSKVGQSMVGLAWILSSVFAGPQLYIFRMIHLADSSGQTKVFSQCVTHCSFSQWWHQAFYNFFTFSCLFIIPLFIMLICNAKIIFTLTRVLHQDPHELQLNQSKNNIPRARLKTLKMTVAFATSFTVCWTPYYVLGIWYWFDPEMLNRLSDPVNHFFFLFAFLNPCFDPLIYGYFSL
Outline: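 Calcium-dye fluorescence, Ex/Em=480/540, recorded every 1 sec over 3 min after compound addition to GnRHR-HEK293 cells. Cells had been seeded 18 hours earlier and dye-loaded for 1 hour at 37 C. Fifteen concentrations, triplicates.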

[4] = biological target: KiSS-1 receptor (Homo sapiens) (UniProt Q969F8); assay: Human kisspeptin (KISS1R) small molecule agonists, calcium flux assay in KISS1R-HEK293 cells (AID 1920064; active means well fitted curve in the direction sought with a large enough effect in the repeat runs; an effect the other way counts as inactive or inconclusive)
Sequence of KiSS-1 receptor (Homo sapiens) (Q969F8 whole entry, looked up): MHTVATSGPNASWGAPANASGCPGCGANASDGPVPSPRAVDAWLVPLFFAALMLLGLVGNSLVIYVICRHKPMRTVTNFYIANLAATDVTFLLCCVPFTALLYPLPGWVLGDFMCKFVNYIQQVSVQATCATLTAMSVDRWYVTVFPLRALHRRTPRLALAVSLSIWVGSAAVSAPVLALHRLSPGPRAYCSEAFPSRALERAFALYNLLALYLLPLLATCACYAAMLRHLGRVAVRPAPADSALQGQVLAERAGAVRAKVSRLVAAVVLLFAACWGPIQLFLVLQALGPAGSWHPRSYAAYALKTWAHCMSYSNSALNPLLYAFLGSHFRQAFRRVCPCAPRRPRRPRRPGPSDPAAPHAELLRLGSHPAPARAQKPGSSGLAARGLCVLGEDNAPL
Outline: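 Calcium flux read-out: kinetic fluorescence at Ex/Em=480/540, 1 s intervals over 3 min, after pin-tool compound addition to dye-loaded KISS1R-HEK293 cells. Fifteen concentrations, triplicates.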

[5] = G protein-coupled receptor (GPCR) small molecule agonists, calcium flux assay: HEK293 wild type cell line counter screen (AID 1920065)
Outline: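 Agonist mode; 18 h seeding at 37 C, 1 h dye load at 37 C; compounds pinned from DMSO, ATP as positive control; kinetic fluorescence 480/540 nm, 3 min, 1 s reads; 15 concentrations, triplicate.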

[6] = p53 small molecule agonists, cell-based qHTS assay with human liver microsomes (AID 1963577);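 further: p53 response element beta-lactamase reporter cells with liver microsomes plus NADPH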
Outline: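 With metabolic activation: human liver microsomes (0.5 mg/mL final) plus NADPH (0.5 mg/mL final) added alongside compounds to p53RE-bla cells; 16 h 37 C exposure; beta-lactamase read by LiveBLAzer fluorescence.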

[7] = p53 small molecule agonists, cell-based qHTS assay with rat liver microsomes (AID 1963578)
Outline: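 Metabolic activation by rat liver microsomes and NADPH, each 0.5 mg/mL final, added right after compounds to p53RE-bla reporter cells (4,000/well, plated 5 h earlier). 16 h at 37 C, then LiveBLAzer substrate for 2 h at room temperature in the dark; fluorescence read-out.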

[8] = biological target: Beta-2 adrenergic receptor (Homo sapiens) (UniProt P07550); assay: Adrenergic beta2 receptor (ADRB2) small molecule antagonists, cell-based qHTS assay (AID 1963592); further: nearly all actives have a fitted effect of over 50% in size; further: potency means the concentration at half of the fitted maximal effect
Sequence of Beta-2 adrenergic receptor (Homo sapiens) (P07550 whole entry, looked up): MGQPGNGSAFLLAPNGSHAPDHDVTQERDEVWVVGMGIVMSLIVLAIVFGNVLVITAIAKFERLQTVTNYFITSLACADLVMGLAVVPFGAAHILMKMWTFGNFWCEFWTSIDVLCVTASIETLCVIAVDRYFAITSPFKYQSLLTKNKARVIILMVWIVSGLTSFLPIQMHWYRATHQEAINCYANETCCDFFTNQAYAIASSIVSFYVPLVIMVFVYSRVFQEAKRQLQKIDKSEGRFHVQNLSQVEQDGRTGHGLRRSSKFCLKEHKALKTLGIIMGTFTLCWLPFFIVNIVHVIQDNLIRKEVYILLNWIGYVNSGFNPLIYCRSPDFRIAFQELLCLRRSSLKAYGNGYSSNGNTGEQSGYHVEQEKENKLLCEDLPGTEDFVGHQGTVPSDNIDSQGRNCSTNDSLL
Outline: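 Assay format: CHO-ADRB2 cells, 18-20hr seeding at 37C/5% CO2, then compound plus 1nM isoproterenol agonist mix for 0.5hr RT. Homogeneous time-resolved fluorescence cAMP detection after 1hr, expressed as 665/615 nm ratio.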

[9] = biological target: D(2) dopamine receptor (Homo sapiens) (UniProt P14416); assay: Dopamine D2 receptor (DRD2) small molecule agonists, cell-based qHTS assay (AID 1963594); further: nearly all actives have a fitted effect of over 35% in size
Sequence of D(2) dopamine receptor (Homo sapiens) (P14416 whole entry, looked up): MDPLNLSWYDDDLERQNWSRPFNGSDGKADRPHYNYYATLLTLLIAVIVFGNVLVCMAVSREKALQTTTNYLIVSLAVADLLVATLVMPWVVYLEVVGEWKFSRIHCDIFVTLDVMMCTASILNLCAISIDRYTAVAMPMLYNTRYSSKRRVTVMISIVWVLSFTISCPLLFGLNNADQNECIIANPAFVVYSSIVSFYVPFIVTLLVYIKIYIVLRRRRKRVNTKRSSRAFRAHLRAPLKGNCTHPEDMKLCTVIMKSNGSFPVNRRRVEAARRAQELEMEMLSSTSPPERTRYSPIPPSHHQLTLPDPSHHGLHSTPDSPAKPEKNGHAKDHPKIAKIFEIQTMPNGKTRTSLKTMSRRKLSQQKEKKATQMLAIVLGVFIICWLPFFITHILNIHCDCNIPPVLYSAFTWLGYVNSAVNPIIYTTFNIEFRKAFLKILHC
Outline: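 HEK293 cells stably expressing human DRD2, pre-treated with PDE inhibitor Ro20-1724 (0.1 mM final) and compound 10 min at room temperature, then stimulated with NKH477 (200nM […]) for 30 min. cAMP read by HTRF (665/620 nm).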

[10] = biological target: D(2) dopamine receptor (Homo sapiens) (UniProt P14416); assay: Dopamine D2 receptor (DRD2) small molecule antagonists, cell-based qHTS assay (AID 1963595; active means well fitted inhibition curve with a large enough effect in the signal ratio in the repeat runs, with a control signal flat; the % refers to the signal ratio; further: potency means the concentration at half of the fitted maximal effect)
Outline: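 Antagonist mode in DRD2-HEK293 cells: after compound addition with 0.1 mM Ro20-1724, cells received quinpirole (12 nM) and NKH477 (200 nM) for 30 min at room temperature; HTRF cAMP read after 1 h detection.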

[11] = biological target: 5-hydroxytryptamine receptor 2A (Homo sapiens) (UniProt P28223); assay: 5-hydroxytryptamine receptor 2A (HTR2A) small molecule agonists, cell-based qHTS assay (AID 1963587); further: nearly all actives have a fitted effect of over 30% in size; further: potency means the concentration at half of the fitted maximal effect
Sequence of 5-hydroxytryptamine receptor 2A (Homo sapiens) (P28223 whole entry, looked up): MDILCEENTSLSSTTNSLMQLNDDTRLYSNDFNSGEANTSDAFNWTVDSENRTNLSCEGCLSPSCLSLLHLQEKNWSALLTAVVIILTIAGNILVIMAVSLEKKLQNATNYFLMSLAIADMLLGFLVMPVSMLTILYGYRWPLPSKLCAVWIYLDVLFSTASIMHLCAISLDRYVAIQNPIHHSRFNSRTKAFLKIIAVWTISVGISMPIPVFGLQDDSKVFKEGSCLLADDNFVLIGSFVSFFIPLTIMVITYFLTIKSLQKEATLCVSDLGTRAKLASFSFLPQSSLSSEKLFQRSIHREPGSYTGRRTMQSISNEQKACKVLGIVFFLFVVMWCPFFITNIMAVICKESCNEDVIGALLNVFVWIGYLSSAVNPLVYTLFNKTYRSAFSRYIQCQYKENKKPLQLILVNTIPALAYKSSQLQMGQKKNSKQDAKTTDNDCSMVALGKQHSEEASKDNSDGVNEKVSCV
Outline: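 CHO cells stably expressing human HTR2A, plated 18 h, loaded with calcium dye 1 h at 37 C. Agonist mode: compounds added and intracellular calcium fluorescence recorded kinetically for 2 min at 1 sec intervals.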

[12] = biological target: Muscarinic acetylcholine receptor M1 (Homo sapiens) (UniProt P11229); assay: Cholinergic receptor muscarinic 1 (CHRM1) small molecule agonists, cell-based qHTS assay (AID 1963589); further: nearly all actives have a fitted effect of over 35% in size
Sequence of Muscarinic acetylcholine receptor M1 (Homo sapiens) (P11229 whole entry, looked up): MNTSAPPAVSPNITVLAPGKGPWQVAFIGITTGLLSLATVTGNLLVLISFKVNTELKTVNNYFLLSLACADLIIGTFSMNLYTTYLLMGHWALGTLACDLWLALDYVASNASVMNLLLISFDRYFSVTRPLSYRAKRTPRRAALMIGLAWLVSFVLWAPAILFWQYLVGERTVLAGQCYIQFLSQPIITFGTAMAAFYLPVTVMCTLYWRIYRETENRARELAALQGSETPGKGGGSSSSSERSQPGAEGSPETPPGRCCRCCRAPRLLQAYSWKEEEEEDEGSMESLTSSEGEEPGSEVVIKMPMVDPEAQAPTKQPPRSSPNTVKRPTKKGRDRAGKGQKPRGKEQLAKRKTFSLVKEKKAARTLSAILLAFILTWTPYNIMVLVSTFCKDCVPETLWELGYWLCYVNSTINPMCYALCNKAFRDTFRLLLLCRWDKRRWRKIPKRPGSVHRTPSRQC
Outline: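 Calcium flux read-out: kinetic fluorescence at 1 sec intervals after pin-tool compound addition to dye-loaded CHRM1-CHO cells (human M1). Agonist mode; 15 concentrations tested in triplicate independent runs.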

[13] = p53 small molecule agonists, cell-based qHTS assay with rat liver microsomes: qHTS cell viability counter screen (AID 1963580); further: nearly all actives have a fitted effect of over 45% in size
Outline: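 After the beta-lactamase ratio was read, CellTiter-Glo was added to the same wells and luminescence measured at 30 min; cells had been treated 16 h at 37 C with compounds, rat liver microsomes and NADPH (0.5 mg/mL final each).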

[14] = p53 small molecule agonists, cell-based qHTS assay: qHTS cell viability counter screen (AID 1963581); further: nearly all actives have a fitted effect of over 45% in size
Outline: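 Cytotoxicity read-out: ATP-based luminescence (CellTiter-Glo, 30 min RT) measured in the same wells as the p53 reporter assay, HCT-116 p53RE-bla cells, 16 h compound exposure at 37 C.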

[15] = p53 small molecule agonists, cell-based qHTS assay (AID 1963582; active means well fitted activation curve with a large enough effect in the signal ratio in the repeat runs, not every such curve was filed as active; the % refers to the signal ratio; further: potency means the concentration at half of the fitted maximal effect)
Outline: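 Fluorescence intensity read-out of a beta-lactamase reporter under a p53 response element. Cells were exposed to DMSO-dissolved compounds for 16 h at 37 C, then developed with FRET substrate for 2 h at RT.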

[16] = biological target: 5-hydroxytryptamine receptor 2A (Homo sapiens) (UniProt P28223); assay: 5-hydroxytryptamine receptor 2A (HTR2A) small molecule antagonists, cell-based qHTS assay (AID 1963586); further: nearly all actives have a fitted effect of over 45% in size
Outline: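 CHO cells stably expressing human HTR2A were plated for 18 h at 37 C, then loaded with calcium dye for 1 h. Compounds were preincubated 5 min at room temperature before DOI (4 nM solution) was added. Kinetic fluorescence was read for 3 min.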

[17] = biological target: Muscarinic acetylcholine receptor M1 (Homo sapiens) (UniProt P11229); assay: Cholinergic receptor muscarinic 1 (CHRM1) small molecule antagonists, cell-based qHTS assay (AID 1963588); further: nearly all actives have a fitted effect of over 40% in size; further: potency means the concentration at half of the fitted maximal effect
Outline: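 Compounds were tested at 15 concentrations in three independent runs. Dye-loaded CHRM1-CHO cells were exposed 5 min at room temperature before stimulation by acetylcholine added at 50nM. Intracellular calcium was read kinetically on FDSS for 3 min.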

[18] = cAMP Responsive Elements (CRE) small molecule agonists, cell-based qHTS assay (AID 1963590)
Outline: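 Beta-lactamase reporter readout: LiveBLAzer B/G FRET substrate, 2 h at room temperature, added after 3 h compound treatment of CRE-bla HEK 293T cells at 37 C/5% CO2.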

[19] = cAMP Responsive Elements (CRE) small molecule antagonists, cell-based qHTS assay (AID 1963591; active means well fitted inhibition curve with a large enough effect in the signal ratio in the repeat runs, not every such curve was filed as active; the % refers to the signal ratio)
Outline: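 HEK293T CRE-bla; 18 h preincubation; compound pin-transfer; NKH477 0.25 uM final, 3 h, 37 C; LiveBLAzer FRET substrate 2 h RT.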

[20] = biological target: Beta-2 adrenergic receptor (Homo sapiens) (UniProt P07550); assay: Adrenergic beta2 receptor (ADRB2) small molecule agonists, cell-based qHTS assay (AID 1963593);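 further: CHO cells stably overexpressing human ADRB2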
Outline: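 CHO cells stably over-expressing ADRB2 were plated overnight at 37C, then dosed with compounds plus a stimulation mix containing 100uM IBMX and 25uM Ro-20-1724 for 0.5hr at room temperature. cAMP was measured by HTRF competition, 1hr.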

Measured: Potency

CCCCCCCCCCCCCC[n+]1ccccc1
inactive: [2] | [4] | [5] | [6] | [7] | [8] | [9] | [10]
active: [1] 27.3 µM | [3] 34.7 µM

OC1(c2ccc(Cl)c(C(F)(F)F)c2)CCN(CCCC(c2ccc(F)cc2)c2ccc(F)cc2)CC1
active: [1] 6.68 µM | [8] 26.6 µM | [10] 0.119 µM
inactive: [2] | [3] | [4] | [5] | [6] | [7] | [11] | [12] | [9]

Nc1cnn([C@@H]2O[C@H](CO)[C@@H](O)[C@H]2O)c(=O)n1
active: [15] 1.45 µM
not listed: [10]
inactive: all other assays above

CC(=O)OCC(=O)[C@@]1(O)CC[C@H]2[C@@H]3CCC4=CC(=O)C=C[C@]4(C)[C@@]3(F)[C@@H](O)C[C@@]21C
not listed: [20]
inactive: all other assays above

O=Cc1ccc(F)c(Br)c1
not listed: [20]
inactive: all other assays above

O=c1cc(-c2ccccc2)oc2ccc3ccccc3c12
active: [2] 0.486 µM
inactive: [1] | [3] | [4] | [5] | [6] | [7] | [15] | [9] | [10]

CC(NC(CCc1ccccc1)C(=O)O)C(=O)N1C(=O)N(C)CC1C(=O)O (configuration not stated)
not listed: [20]
inactive: all other assays above

NC(=O)c1ccccc1[N+](=O)[O-]
not listed: [10] | [13] | [14] | [15] | [19]
inactive: all other assays above

CC(C)=CCC[C@H](C)CCO
not listed: [20]
inactive: all other assays above

CC(=O)O[C@@H]1CC2CCC1(C)C2(C)C (some centres not stated)
not listed: [13] | [14] | [15] | [17]
inactive: all other assays above

CCCCOCCOC(=O)CCCCCCCCC(=O)OCCOCCCC
inactive: all assays above

CCCCCCCCCCCCN(CCO)CCO
active: [1] 30.5 µM | [3] 30.8 µM | [11] 48.8 µM | [17] 11.8 µM
inactive: [2] | [4] | [5] | [6] | [7] | [12] | [8] | [9] | [10]

O=[N+]([O-])c1ccc(/C=N\O)o1
active: [2] 23.7 µM
not listed: [8]
inactive: all other assays above

Cc1ccc(C)c(N)c1
not listed: [9] | [20]
inactive: all other assays above

Cc1ccccc1C(=O)Nc1ccc(C(=O)N2CCCC(N(C)C)c3ccccc32)cc1 (configuration not stated)
not listed: [8] | [13] | [14] | [15] | [18] | [19]
inactive: all other assays above

— PubChem BioAssay (Tox21)
